Compound activity (PubChem BioAssay)
Most compounds without a hit are left out; they make up all but 0.25% or so of the library.
Chronic BCR inh – chronic active BCR signaling inhibition | ABC-DLBCL IkBa-CBG/CBR reporter, luminescence ratio, 4 h | 340,000 compounds, 0.05% hits | Potency, µM (doses to about 46.1 µM), inactives show at the highest dose activity change, negative = inhibition, hits mostly inhibitors; active means well fitted inhibition curve with a large enough effect in the signal ratio, with a control signal flat, not every such curve was filed as active; inconclusive means small, poorly fitted or top-dose-only effect, or effect the other way, or a change in a side signal; the % refers to the signal ratio;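 further: plate controls were basal doxycycline-induced cells for no effect and cells given 10 µM MG132 for full effect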
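Concentration-response series (up to 46 uM) were applied to TMD8 dual-reporter cells for 4 h at 37C with doxycycline. Green/red ratio, after filter-overlap correction, defined %Activity; red signal alone was normalised to basal cells and zero luminescence.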
RGS4 inh – human RGS4 inhibition | Transcreener GDP fluorescence polarization, RGS4-accelerated GTP hydrolysis | Potency, µM (highest dose often 114 µM), inactives show top-dose activity change, negative = inhibition, actives largely listed as inhibitors | 390,000 compounds, 0.039% hits | AID 504845; further: on the % scale 0 is the no-effect control and ±100 the full control effect; nearly all actives have a fitted effect of over 75% in size
Target sequence (P49798 whole entry, looked up): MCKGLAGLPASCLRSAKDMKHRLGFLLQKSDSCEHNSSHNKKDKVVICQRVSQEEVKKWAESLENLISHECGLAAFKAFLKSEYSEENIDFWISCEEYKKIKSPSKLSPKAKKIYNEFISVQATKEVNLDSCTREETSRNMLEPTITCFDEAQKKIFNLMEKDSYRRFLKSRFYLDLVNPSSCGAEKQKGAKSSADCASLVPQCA
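MLSMR compounds (23 nl, pin-transferred) preincubated 10 min at room temperature with a 500nM (2x) first reagent, then RGS4 at 900nM (2x) plus Transcreener GDP mix added; fluorescence polarization (620/688 nm) read before and after 90 min at 30 °C.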
USP2a inh – blocks human ubiquitin-specific protease USP2a | O75604 | 330,000 compounds, 0.01% hits | Potency, µM (titrated, usually from 38.3 µM), inactives show top-dose activity change, negative = inhibition, usual class: inhibitors | USP2 core, Ub-CHOP2 coupled fluorogenic reporter, 485/531;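 further: plate controls were DMSO wells for no effect and full inhibition by NEM control for full effect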
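Cell-free coupled assay: 10nM USP2 core preincubated 30min RT with compound in Tris-HCl pH 8.0/CaCl2/CHAPS buffer, then 25nM Ub-CHOP2 and 25nM reporter substrate; fluorescence (Ex 485/Em 531) read after 60min RT, normalized to NEM inhibition, concentration-response curves fitted.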
Tb PFK inh-1 – T. brucei PFK enzyme inhibition. O15648. T. brucei PFK, ADP-Glo luminescence. Potency, µM (titrated, usually from 57.5 µM), for inactives: top-dose activity, negative = inhibition, actives largely listed as inhibitors. 330,000 compounds, 0.17% hits;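 further: 0% = uninhibited 1x PFK enzyme wells and -100% = no-enzyme wells; nearly all actives have a fitted effect of over 60% in size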
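Luminescent ADP detection (ADP-Glo, two-step: ATP depletion then ADP-to-ATP conversion for luciferase) reported PFK activity after 45 min room-temperature reaction of 1.25 nM enzyme with 0.5 mM F6P and 0.1 mM ATP at pH 8.0.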
Tb PGK inh – inhibitors of T. brucei phosphoglycerate kinase. P07378. PGK/GAPDH coupled, Kinase-Glo luminescence, 60 min. Potency, µM (highest dose often 57.5 µM), inactives show at the highest dose activity change, negative = inhibition, actives largely listed as inhibitors. 380,000 compounds, 0.043% hits. AID 602233; further: on the % scale 0 is the no-effect control and ±100 the full control effect; nearly all actives have a fitted effect of over 60% in size
Target sequence (P07378 whole entry, looked up): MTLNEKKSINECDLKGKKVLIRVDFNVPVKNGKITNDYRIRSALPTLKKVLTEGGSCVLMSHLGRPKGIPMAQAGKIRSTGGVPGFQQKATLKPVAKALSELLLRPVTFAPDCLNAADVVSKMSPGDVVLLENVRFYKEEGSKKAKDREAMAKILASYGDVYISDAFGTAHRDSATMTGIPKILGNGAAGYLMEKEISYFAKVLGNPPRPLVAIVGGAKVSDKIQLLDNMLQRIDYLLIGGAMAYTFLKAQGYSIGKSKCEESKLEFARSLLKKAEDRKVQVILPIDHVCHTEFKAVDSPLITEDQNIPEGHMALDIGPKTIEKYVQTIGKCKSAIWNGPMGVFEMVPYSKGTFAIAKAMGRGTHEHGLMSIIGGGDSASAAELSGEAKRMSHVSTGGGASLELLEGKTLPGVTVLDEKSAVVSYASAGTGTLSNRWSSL
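Recombinant glycosomal PGK reaction used 1,3-bisphosphoglycerate generated in-well by GAPDH (100nM final) in 100mM TEA pH 7.6, 5mM MgCl2, 0.01% Tween-20. After 60 minutes at room temperature, ATP was read by Kinase-Glo Plus luminescence end-point.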
TbPFK ATP – Tb phosphofructokinase inhibition, orthogonal luminescence | shares compounds with Tb PFK inh-1 | Potency, µM (series often up to 57.5 µM), for inactives: at the highest dose inhibition | 1,100 compounds, 47% hits | Tb PFK enzyme, ATP depletion, Kinase-Glo Plus luminescence; calls by dose curve; further: nearly all actives have a fitted effect of over 60% in size
Tb PFK inh-2 – T. brucei PFK enzyme inhibition, hit validation | purified T. brucei PFK, ADP-Glo luminescence, 45 min | 1,100 compounds, 41% hits | Potency, µM (highest dose often 57.5 µM), inactives show at the top dose activity change, negative = inhibition, actives largely listed as inhibitors | shares compounds with Tb PFK inh-1 | AID 504637;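 further: plate controls were full PFK enzyme control for no effect and no enzyme control for full effect; nearly all actives have a fitted effect of over 60% in size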
The depositor's hits bear a star; i = inactive; ? = inconclusive; / = not tested or not shown; [ ] = dose if it differs, or a comment. Unless noted, the call rests on the fitted dose curve; in most records, active means well fitted curve in the direction sought with a large enough effect; inconclusive means small, poorly fitted or top-dose-only effect, or another doubt; inactive means no such curve, though single readings can be large; an effect the other way counts as inactive or inconclusive. Potency means the concentration at half of the fitted maximal effect.

SMILES	Chronic BCR inh	RGS4 inh	USP2a inh	Tb PFK inh-1	Tb PGK inh	TbPFK ATP	Tb PFK inh-2
Cc1cc2c(c(=O)n1-c1ccccc1)C1O[C@](c3ccsc3)(Cc3ccccc31)O2	-1.8%[9.22 µM]	/	-1.2%[7.66 µM]	0.1%[11.5 µM]	/	/	/
Cc1cc(=O)[nH]c(Nc2ccc(N(C)C)cc2)n1	-0.2%	-14.4%	-1.9%	-3.4%	-1.4%	/	/
Cc1ccc(C2(C)NC(=O)N(CC(=O)Nc3ccc4[nH]c(=O)[nH]c4c3)C2=O)cc1 (stereo not drawn)	1.0%	-20.9%	2.5%	?	-0.4%	/	/
Cc1ccc(-c2cc(C(=O)N/N=C/C(Br)=C/c3ccccc3)n[nH]2)o1	?	?	0.6%	?	-0.5%	-19.9%	?
COc1ccc(C(=O)Nc2nnc(CC(=O)N/N=C/c3ccc(O)cc3O)s2)cc1	?	/	-29.2%	?	/	-27.2%	?
COCCn1c(SCCN2CCOCC2)nc2c1c(=O)[nH]c(=O)n2C	7.8%	?	-1.3%	?	-4.2%	21.3µM*	33.8µM*
Cc1ccc(/C=c2\sc3nc(-c4ccco4)nn3c2=O)o1	?	-37.3%[11.4 µM]	4.4%	21.3µM*	?	?	?
COCCCNC(=O)c1ccc(Cn2c(=O)c3ccccc3n(Cc3ccc(C)cc3)c2=O)cc1	14.6%	-7.0%	5.2%	4.0%	-2.1%	/	/
Clc1ccc(CSc2nnc([C@@H]3CCCN3)o2)cc1Cl	4.0%	-1.0%	3.6%	30.1µM*	-8.6%	12µM*	26.9µM*
CS(=O)(=O)NNC(=O)C1Cc2c(ccc3ccccc23)O1 (stereo not drawn)	-12.5%	8.0%	5.8%	?	2.1%	-28.4%	?
COc1ccc(N=C2S/C(=C\c3ccc(N4CCOCC4)o3)C(=O)N2CCc2c[nH]c3ccccc23)cc1	?	/	2.4%	?	/	/	/
Cc1ccc(C(=O)Nc2nnc(CC(=O)N/N=C/c3ccc(O)c(O)c3)s2)cc1	-19.9%	?	?	?	?	-11.2%	4.0%
CC(=O)N1c2ccccc2CC1C(=O)N1CCN(c2cc(Cl)ccc2C)CC1 (stereo not drawn)	/	-21.8%	/	/	-6.1%	/	/
NCCc1c[nH]c2ccc(F)cc12	-1.5%	/	1.1%	?	/	?	?
COCCN(CCOC)c1ncnc2c1c(-c1ccccc1)cn2-c1ccc(C)c(Cl)c1	-3.5%	12.3%	/	/	11.4%	/	/
CCOC(=O)c1cccc(NC(=O)CCc2c(C)nn(-c3ccc(N4CCCCC4)nn3)c2C)c1	/	29.6%	/	/	i	/	/
Cc1cc(C)c2c(=O)n(CC(=O)N3CCC(Cc4ccccc4)CC3)sc2n1	2.4%	/	1.4%	?	/	/	/
NS(=O)(=O)c1ccc(NC(=O)Nc2ccc(Cl)cc2)cc1	5.3%	18.2%	-1.9%	12µM*	i	6.01µM*	10.7µM*
NNC(=O)c1cc2cc3ccccc3nc2s1	?	-12.9%[56.9 µM]	7.0%	0.4%	-1.2%	/	/
Cc1ccc(N(C(=O)c2cccc(C)c2)S(=O)(=O)c2ccc(Cl)cc2)cc1	/	13.7%	/	/	-1.7%	/	/
CSS(=O)(=O)c1cccc2cccnc12	?	?	1.5%	16.9µM*	8.6%	21.3µM*	30.1µM*
Cc1ccc(C(=O)Nc2cccc3[nH]c(C(F)(F)F)nc23)cc1	?	-3.3%	0.3%	?	-8.1%	?	?
O=C(/C=C/c1ccccc1)Nc1cccc(S(=O)(=O)Nc2ccccc2F)c1	?	-102.1%	1.8%	6.75µM*	-7.1%	4.26µM*	6.01µM*
COc1ccc(CNC(=O)CCc2c(C)nc3nc(CNC(=O)OC(C)(C)C)nn3c2C)cc1	/	1.1%	/	/	7.1%	/	/
CCN(CCCNC(=O)c1cc2c(=O)[nH]c3ccc(C)cc3c2s1)Cc1ccccc1	/	-4.1%	/	/	0.9%	/	/
SMILES	Chronic BCR inh	RGS4 inh	USP2a inh	Tb PFK inh-1	Tb PGK inh	TbPFK ATP	Tb PFK inh-2
O=C(NC1CCCC1)c1ccc(CSc2nc3ccncc3n2Cc2cccc(F)c2)cc1	/	-21.0%	/	/	2.2%	/	/
COc1ccccc1NC(=O)COC(=O)c1cc2c(s1)CCC2	-8.9%	-9.9%	-0.6%	?	?	/	/
O=C(COC(=O)c1cccc(N2C(=O)c3ccccc3C2=O)c1)Nc1ccccc1	4.9%	-7.9%	0.3%	-5.2%	-5.2%	/	/
O=C(O)c1ccc(-n2cccc2/C=C2/NC(=O)N(c3ccccc3)C2=O)cc1	?	5.0%	1.5%	?	?	?	19µM*
CC1=C(C(=O)OCc2ccc(C)cc2)C(c2ccccc2F)CC(=O)N1 (stereo not drawn)	/	13.0%	/	/	2.2%	/	/
COc1ccc(-c2nnc(SCC(=O)Nc3cccc(C(F)(F)F)c3)nc2-c2ccc(OC)cc2)cc1	22.4%	22.0%	/	/	5.7%	/	/
COc1ccc(C(=O)NCCn2cc(SCC(=O)NCCc3ccc(OC)c(OC)c3)c3ccccc32)cc1	/	-7.1%	/	/	6.6%	/	/
C=CCn1c(=O)[nH]c2cc(C(=O)N3CCN(c4ccc(C(C)=O)cc4)CC3)ccc2c1=O	?	-38.8%	7.8%	?	i	?	?
CCN(CC)S(=O)(=O)c1ccc(NC(=O)CSc2nnc3c(n2)[nH]c2ccccc23)cc1	/	5.4%	/	/	/	/	/
NC(=O)CCN1CCN(C(=O)c2ccc3nc(Cc4cccc(Cl)c4)oc3c2)CC1	0.3%	12.7%	3.8%	?	-2.3%	12µM*	26.9µM*
O=C(OCc1ccco1)c1ccc(S(=O)(=O)N2CCCCC2)cc1	?	-1.1%	-4.2%	23.9µM*	-19.7%	?	?
Cc1ccc(N/C=C(\C2OC(=O)c3ccccc32)[N+](=O)[O-])c(C)c1 (stereo not drawn)	11.2%	-26.6%	0.2%	?	i	1.1%	0.0%
CCCCC/C=C\C\C=C/C=C/C=C/[C@@H](SC[C@H](N)C(=O)O)[C@@H](O)CCCC(=O)O	/	i	/	/	/	/	/
O=C(Cc1ccc(Cl)cc1)OCC(=O)c1ccc[nH]1	0.4%	2.7%	1.7%	-0.5%	2.7%	/	/
CN(NC1OC(=O)c2ccccc21)c1ccc(Cl)cc1[N+](=O)[O-] (stereo not drawn)	?	7.4%	-0.3%	-0.7%	-7.7%	/	/
CC(=O)N1CCN(c2ccc(NC(=O)c3ccc(Cl)c([N+](=O)[O-])c3)cc2)CC1	?	-4.7%	0.3%	?	-0.7%	?	30.1µM*
CCCCNC(=O)Cn1c(SCc2cccc(C)c2)nc2ccncc21	/	-25.7%	/	/	/	/	/
